Laboratory results taken from the supplement of paper PMC6555819.

Columns and labels:
Assay in all cases: PBM binding z-score (relative to random genomic background probes); higher = stronger binding; sequences stand for … in GC…GCGATTGACAGCGTAGAATGAAGG
[1] = test system: RARb homodimer (NR concentration 270 nM)
Method in brief: (§1)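 Ligand-free nuclear receptor dimers were bound for 1 h to custom Agilent 4×180K protein-binding microarrays. Detection used antibodies against each partner (one per run). Binding z-scores rest on regression-normalized fluorescence, with random background probes as the reference.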

[2] = test system: RARg:RXRa (NR concentration 270 nM, RXRa partner concentration 90 nM)
Method in brief: as §1

[3] = test system: RARg homodimer (NR concentration 270 nM)
Method in brief: as §1

[4] = test system: RXRa DBDmut IVT, anti-RXR (DBD mutation: RXRa K156A/R161A, NR concentration 90 nM)
Method in brief: as §1

[5] = test system: RXRa homodimer (NR concentration 180 nM)
Method in brief: as §1

[6] = test system: THRa:RXRa (NR concentration 90 nM, RXRa partner concentration 90 nM)
Method in brief: as §1

[7] = test system: THRa homodimer (NR concentration 90 nM)
Method in brief: as §1

[8] = test system: VDR homodimer (NR concentration 270 nM)
Method in brief: as §1

Sequence	PBM binding z-score [1]	PBM binding z-score [2]	PBM binding z-score [3]	PBM binding z-score [4]	PBM binding z-score [5]	PBM binding z-score [6]	PBM binding z-score [7]	PBM binding z-score [8]
TCTTGTAGATCAGCAGGATAAGAAAGCTGGCCAA	-0.798	-0.461	-0.47	0.379	-0.273	-0.557	-0.84	-0.775
AGAATGAGCTTACCAAAGATCAGGGAAACGCTTG	-0.958	-0.0102	-0.129	-0.777	0.323	-0.369	-0.963	-0.938
GCTGCTAGGGCAACTGATGGTCAGCTAAAGCTCG	0.973	0.792	1.27	-0.0325	-0.494	-0.0894	-1.3	-1.03
GGAACGAGGGCAAGTTGATATCAGAGTTTGATGG	1.7	1.66	2.58	2.63	0.916	1.46	0.151	2.21
GGAACGAGGGCAAACTTGATAGCATCTGTCGACG	1.03	1.52	1.62	3.1	1.17	1.09	-0.309	1.61
TCTGCTAGGTCAACGATGGTGAGCTAATCTGCTA	2.8	3.82	4.93	0.81	1.99	2.68	0.17	-0.792
ACTATGAGTTGAGACGAGGGCAACCGATAGGTTG	1.27	1.15	1.14	0.701	0.821	3.63	0.024	0.979
CGAACTAGGTCATTGAGAGGACAGTGAATAGTAA	3.22	5.93	4.96	2.07	3.22	3.42	1.08	1.56
TTGCCTAGGTCATGCGGGCCAGTATAGTGTCGGC	2.96	3.93	4.33	0.791	2.76	3.08	0.807	0.421
TCTACCAGGCCAGAGGGTCACTCAAGAGGTACGG	3	3.03	2.46	0.518	2.92	1.93	0.581	0.936
CGAACTAGGGCAGAACAGGACAGTGAAGGATGAT	0.707	0.486	0.757	0.0235	-0.0297	1.58	-0.495	-0.0975
CCTCGGAGGACAGAAGGTCATAGCTGTCCGCTTT	3.97	4.4	3.92	0.657	3.43	2.95	0.318	1.45
CGTCCAAGGTCAGAGAGGTGAGTGAATGCCGAGT	3.85	4.7	5.44	3.06	3.79	3.81	2.28	2.26
CGTCATAGTTCAACTAAGGTAACGTAAAGCACGC	2.62	3.44	3.83	2.38	2.7	5.14	1.9	1.51
CGTCCAAGGTCAGCAGGTCAGTGCAAGCGACGTG	4.99	6.35	6.82	2.29	4.74	3.77	2.47	2.18
CCTAGCAGGCCAATCTGGGTCACGCAAGGCTTGA	2.43	1.86	1.9	-0.504	1.69	3.99	0.767	-0.0889
GCTGCTAGCTCAGGTTGGTCAGCTAACGGGTACG	-0.467	-0.618	-0.751	-0.375	-1.02	-0.615	-0.751	-0.32
ACTTACGGGTCAACGAGGTTATACCACGCGTATA	3.79	5.84	5.48	3.08	6.66	3.97	1.34	4.44
AGTCAAAGTTCAGGGCGAGGTAACGTAAAGCACG	3.56	5.13	4.99	2.95	3.15	3.64	1.28	2.15

Sequence	PBM binding z-score [1]	PBM binding z-score [2]	PBM binding z-score [3]	PBM binding z-score [4]	PBM binding z-score [5]	PBM binding z-score [6]	PBM binding z-score [7]	PBM binding z-score [8]
TCATATAGGTAATGGTGAAAGTCGAACGATATGA	-0.191	0.377	0.547	0.843	0.587	-0.0618	-0.634	-0.582
TGAATGAGGTTATAATATCAGGGAACGTTGCAAA	0.41	1.56	1.12	0.98	2.04	1.92	0.355	0.545
GATACAGGGTCCAGGCCAGAGTACGCGTATTGAT	0.265	0.144	0.255	-0.135	0.291	-0.105	-0.0572	0.607
TAGCCTAGGTCATTGAGGGGCCAGTATAGAAAGC	2.97	5.82	4.34	1.59	2.82	3.05	0.714	1.16
GCTACTTGGTCAGTAAAAGGTCACACACCGGTCG	5.14	5.37	5.09	0.64	5.41	3.55	2.08	2.09
ACACACAGGTGAGTGAAGGTAACTCAGCTGGACG	-0.00486	0.394	0.59	-0.0875	0.549	1.57	-0.409	-0.0907
CCGACTGGGGCAGAAAGGTTCCCATACCATCCGG	0.053	-0.0575	0.0675	-1.16	-0.265	-0.504	-0.737	-0.826
AGTCAAAGTTCAGGACGAGGTAACATAAAGCACG	3.26	4.89	4.71	3.19	3.25	3.73	1.55	2.24
CAAACTAGATCACAGAGGTCAAAGTCCGTGCGTA	4.34	4.96	4.25	2.41	5.63	3.64	1.29	5.11
TCTTGTAGATCAAAGGTTACGAAAGCCGAAGCCT	1.9	2.29	1.06	0.663	3.64	1.66	-0.301	-0.125
TCATCTAGGTAATACAGGTGAAAGTCGGCATCTA	0.692	0.578	0.298	1.24	0.959	1.07	0.275	0.373
CCGACTGGGGAATAAGGTTACCATAAGCCAGCCC	1.02	0.435	0.223	-0.297	0.812	2.03	1.18	-0.0686
CCTAGCAGGCCAATCCGGGTCACTCAAGGCTTGA	2.35	1.67	1.42	0.0497	1.65	4.38	1.72	0.638
CAGCCTCGGTCAGGGCCAGTATAGGAGGAACGTT	1.31	0.85	1.86	-0.961	-0.355	-0.5	-0.413	-0.875
CCTAGTTGGCCAGGAGGTCACACACCGGATATGA	4.01	4.27	3.43	0.6	4.51	3.54	2.38	2.16
CCTACTGGGCCAAAAAGGACATTGATGCCGATAA	0.641	0.266	0.586	-0.359	-0.202	0.101	-0.447	0.158
AGAACGAGGGCAATGAGTTGATCGCACGGGTGGC	0.965	0.967	1.42	2.25	0.774	1.14	-0.233	3.08
TCTAGTTGGTCAAAGGACACACACTCGAAATGCG	1.99	1.75	2.29	1.09	1.12	1.59	1.14	0.435
ATCTATAGGTAACAAGTTCAGTGAAAGAGAGGAC	2.01	1.61	1.59	1.56	1.19	1.33	0.91	2.47

Sequence	PBM binding z-score [1]	PBM binding z-score [2]	PBM binding z-score [3]	PBM binding z-score [4]	PBM binding z-score [5]	PBM binding z-score [6]	PBM binding z-score [7]	PBM binding z-score [8]
TCGAATAGGTTAGGGGCATTCAGAATGGCGTCGA	1.08	0.753	0.9	1.19	1.15	0.948	0.436	0.995
TCTATTAGTTGAAGGGCAACCTACGAGTCCGTTT	1.2	0.698	0.806	1.51	0.858	0.233	-0.0206	1.42
TGTCAAAGTTCAAAGGTAACGTATGTATCCACAC	3.78	6.21	5.94	4.28	6.97	3.08	-0.0625	3.87
CCTAGCAGCCCAATCTGGGTCACTCAAGGCTTGA	1.77	0.615	0.301	-0.241	0.56	2.28	0.424	-0.324
CCTACTGGGCCACAAAAGGTCATTGATTCAGTGA	4.58	4.47	3.91	0.362	4.76	3.73	0.921	1.92
GCTTGTAGAACAAGGTTAAGAAAGACTAAGCTAA	-0.00172	0.534	0.188	-0.0592	0.633	0.947	-0.592	-0.315
GCTTACGGGTCAAAGGTTATAGCATGAATAGAAT	3.25	6.76	4.71	2.42	9.18	4.02	0.25	1.58
CCTTACGGGTCACGAGCTTATAGCACGACGAGCG	3.08	5.67	5.35	1.94	6.23	3.07	0.145	0.809
TCTTGTCGATCAGCAGGTTAAGAAAGCTGGCCAA	0.242	-0.108	-0.509	0.615	0.217	0.316	-0.476	-0.421
ATATGTAGGTTACATCCGTGTCATTCAGGCTATG	1.2	1.59	1.21	1.02	1.08	1.4	0.344	0.511
GGAACGACGGCATTCGAGTTGATAGCATGGCGAT	-1.09	-0.451	-0.127	-0.144	-0.39	-0.124	-1.19	-0.259
CCGACTGGGGCAGAAAGGTTACCGTACCATCCGG	2.49	1.52	1.28	-0.805	1.84	1.18	-0.556	-0.155
CTACCAAGGTGAACACGGTCGTTGATTACTATTC	1.24	0.852	0.843	0.773	0.777	2.07	0.961	0.015
TGAATGAGGTTATAAGATCAGGGTACGTTGCAAA	0.678	1.49	1	0.96	2.09	2.04	0.622	1.73
TTTATTAGTTGAAGGGCAACCGACGAGTCCGTTT	1.42	0.781	0.783	0.859	0.628	0.408	0.198	1.91
TAGCCTAGGTCAGATCGGGACAGTATACGCTATA	2.11	2.85	3.78	-0.412	1.76	4.67	0.686	-0.152
GCATATAGGTAATACAAGGTGAAAGCCCGATTGT	0.51	0.492	0.56	0.379	0.681	4.09	0.763	-0.285
GCTCGGAGGACAAGGTAAGAGCTTTGTCCGTAGA	-0.035	-0.119	0.491	-0.345	-0.527	0.97	-0.444	-0.59
